# A number with no mark means an inactive call. Results filed as inconclusive are left out. Active and inactive are the calls of the source. Unless noted, the call rests on the fitted dose curve; in most records, active means well fitted curve in either direction with a large enough effect (not every such curve was filed as active); inconclusive means small, poorly fitted or top-dose-only effect, or another doubt; inactive means flat fitted curve, though single readings scatter.
# Tests used:
# [1] = target: Lysosomal acid glucosylceramidase (Homo sapiens) (UniProt P04062); test: Glucocerebrosidase-p2 (AID 348; in the data active means potency below about 10 µM; further: potency means the concentration at half of the fitted maximal effect); details: purified GBA, blue fluorogenic substrate, 40 min
# Method in brief: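 Normal human glucocerebrosidase (0.2 nM) with blue fluorogenic substrate (80 uM final) in citrate/phosphate pH 5.9 with 10mM sodium taurocholate, 0.01% tween-20; 40 min RT, NaOH/glycine stop; fluorescence Ex 365/Em 440; AC50 from a titration from 0.6 nM upwards.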
# [2] = AP1 Signaling Pathway (AID 357); details: ME-180 AP-1-bla reporter, EGF-induced, beta-lactamase ratio, 5 h; at 7.69 µM (top of the series) unless noted;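 further: ME-180 reporter cells stimulated with EGF at its EC50 level; on the % scale 0 is the no-effect control and ±100 the full control effect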
# Method in brief: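 Beta-lactamase reporter under AP-1 response element, ME-180 background. Stimulus: EC50 EGF. Compound exposure 5 h, 37 °C. Detection: CCF4, 2.5 h RT, 460/530 nm. Values: AC50 from titration.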
# [3] = target: Cytochrome P450 1A2 (Homo sapiens) (UniProt P05177); test: p450-cyp1a2 (AID 410; calls by dose curve; further: potency means the concentration at half of the fitted maximal effect;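 on activity change, negative = inhibition: -100% = full effect of reference inhibitor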); details: recombinant CYP1A2, luciferin-ME demethylation, luminescence; series mostly up to 11.4 µM
# Method in brief: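 O-Demethylation of luciferin 6' methyl ether by human CYP1A2 is monitored as luciferase luminescence. Substrate sits at Km (100uM); enzyme is 20nM. Values are scaled to 57 uM furafylline as maximal inhibition.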
# [4] = NFAT Signaling Pathway (AID 444); details: Jurkat NFAT-bla M1, carbachol, beta-lactamase ratio, 5 h; at 7.69 µM (top of the series) unless noted;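 further: carbachol stimulus at about its EC50 of 1 µM final; on the % scale 0 is the no-effect control and ±100 the full control effect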
# Method in brief: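 Read-out: CCF4 FRET ratio (460 nm/530 nm) after 1 h RT dye loading, used for %activity and AC50 from titration series. Cells: Jurkat NFAT-β-lactamase/M1 line, treated with compound plus 1 uM carbachol for 5 h, 37 °C.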
# [5] = Stat Signaling Pathway (AID 446); details: ME-180 (cervical carcinoma) SIE beta-lactamase reporter, IL-6 stimulated, 5 h; at 7.69 µM (top of the series) unless noted;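 further: ME-180 cervical cancer cells given 40 pM IL-6 alongside compound; SIE-controlled beta-lactamase reporter measured as 460/530 nm FRET emission ratio; on the % scale 0 is the no-effect control and ±100 the full control effect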
# Method in brief: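 Overnight-plated ME-180 cells bearing a STAT Inducible Element beta-lactamase reporter; 5 h co-exposure to compound and 40 pM IL-6; values normalized to 300 pM IL-6 and 125 nM JAK inhibitor controls.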
# [6] = target: Glucocorticoid receptor (Homo sapiens) (UniProt P04150); test: GR-GFP Redistribution (AID 450;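 active means compounds whose dose series gives a full or clear partial fitted curve of increased nuclear translocation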; further: potency means the concentration at half of the fitted maximal effect); details: U2OS GR-GFP nuclear translocation, laser cytometry, 2 h
# [7] = target: Glucocorticoid receptor (Homo sapiens) (UniProt P04150); test: GR-EFC Redistribution (AID 451; calls by dose curve; further: potency means the concentration at half of the fitted maximal effect); details: CHO-K1 GR-EFC translocation, beta-gal luminescence, 2 h
# Method in brief: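 Translocation of GR-ED fusion to nuclear EA restores b-gal, read by luminescence after 1 h room-temperature detection. Engineered CHO-K1 biosensor cells, 1,000/well, exposed 2 h at 37 C to titrations up to 46 uM final.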
# [8] = target: Mitogen-activated protein kinase 10 (Mus musculus) (UniProt Q61831); test: JNK3 AlphaScreen Assay (AID 530); details: JNK3 lysate, c-Jun phosphorylation; series mostly up to 57.1 µM;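 further: kinase came from lysate of stimulated human HepG2 cells; signal reports phosphorylation of biotinylated GST-cJun 1-79 at Ser73 with 10 µM ATP; on the % scale 0 is the no-effect control and ±100 the full control effect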
# Method in brief: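 qHTS titrations with 15 min compound pre-incubation before adding ATP (10 uM final). Read-out: AlphaScreen of Ser73-phosphorylated biotin-GST-cJun using HepG2 lysate JNK3 activated by IL-1β and TNFα.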
# [9] = target: 3',5'-cyclic-AMP phosphodiesterase 4B (Homo sapiens) (UniProt Q07343); test: qHTS Assay for Inhibitors of PDE-IV (AID 607; active means well fitted activation curve with a large enough effect in the main read-out, with a control signal flat, not every such curve was filed as active; further: % of control where 0% means no effect); details: HEK293 ACTOne CNG channel cells, membrane potential fluorescence; series mostly up to 22.9 µM
# Method in brief: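 Live HEK293 cells with a modified cyclic nucleotide-gated (CNG) channel report intracellular cAMP via membrane-potential dye fluorescence (ex 535/em 590 nm). Endogenous PDE-IV was targeted. Compounds were tested at up to 22.9 uM final; RO 20-1724 100 uM served as control.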
# [10] = target: Cytochrome P450 2C9 (Homo sapiens) (UniProt P11712); test: qHTS Assay for Inhibitors and Substrates of Cytochrome P450 2C9 (AID 883; active means well fitted curve in the direction sought with a large enough effect; an effect the other way counts as inactive or inconclusive; further: on the % scale 0 is the no-effect control and ±100 the full control effect; nearly all actives have a fitted effect of over 60% in size); details: recombinant CYP2C9, luciferin-H luminescence, 60 min; series mostly up to 57.1 µM
# Method in brief: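 Luminescent read-out of deoxyluciferin hydroxylation, normalized to 57uM sulphaphenazole (AC100). Reaction: 10nM enzyme, 100uM Luciferin-H (equal to KM), 25mM KPO4, 10 min compound preincubation, then 60 min with NADPH regeneration, both at 37C.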
# [11] = target: Cytochrome P450 3A4 (Homo sapiens) (UniProt P08684); test: qHTS Assay for Inhibitors and Substrates of Cytochrome P450 3A4 (AID 884; active means well fitted curve in the direction sought with a large enough effect; an effect the other way counts as inactive or inconclusive; further: potency means the concentration at half of the fitted maximal effect; nearly all actives have a fitted effect of over 50% in size); details: recombinant CYP3A4, Luciferin-PPXE luminescence; series mostly up to 57.1 µM
# Method in brief: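 Luminescent readout of luciferin produced by CYP3A4 (20 nM) dealkylation of Luciferin-PPXE, 25 uM (its KM). NADPH-driven reaction ran 60 min at RT after 10 min compound preincubation; data scaled to 57 uM ketoconazole as 100% inhibition.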
# [12] = target: Cytochrome P450 3A4 (Homo sapiens) (UniProt P08684); test: qHTS Assay for Activators of Cytochrome P450 3A4 (AID 885; active means well fitted curve in the direction sought with a large enough effect; an effect the other way counts as inactive or inconclusive; further: nearly all actives have a fitted effect of over 65% in size); details: recombinant CYP3A4, Luciferin-PPXE luminescence, 60 min; series mostly up to 57.1 µM
# Method in brief: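 Using 20nM recombinant human CYP3A4 in potassium phosphate (200mM), substrate Luciferin-PPXE at 25uM, luminescent luciferin detection followed a 60-min RT NADPH reaction; data scaled to 57 uM ketoconazole.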
# [13] = target: Cytochrome P450 2C19 (Homo sapiens) (UniProt P33261); test: qHTS Assay for Inhibitors and Substrates of Cytochrome P450 2C19 (AID 899; active means well fitted curve in the direction sought with a large enough effect; an effect the other way counts as inactive or inconclusive; further: potency means the concentration at half of the fitted maximal effect; nearly all actives have a fitted effect of over 60% in size); details: recombinant CYP2C19, luciferin-H EGE luminescence; series mostly up to 11.4 µM
# Method in brief: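 Luminescence readout of luciferin formed from 10uM Luciferin-H EGE (KM level) by 5 nM CYP2C19 in 50mM KPO4. 60 min NADPH-driven reaction at 37C after 10 min compound preincubation; data scaled to 57uM ketoconazole inhibition.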
# Glucocorticoid receptor (Homo sapiens), sequence (P04150 whole entry, looked up, the tested form may be a part): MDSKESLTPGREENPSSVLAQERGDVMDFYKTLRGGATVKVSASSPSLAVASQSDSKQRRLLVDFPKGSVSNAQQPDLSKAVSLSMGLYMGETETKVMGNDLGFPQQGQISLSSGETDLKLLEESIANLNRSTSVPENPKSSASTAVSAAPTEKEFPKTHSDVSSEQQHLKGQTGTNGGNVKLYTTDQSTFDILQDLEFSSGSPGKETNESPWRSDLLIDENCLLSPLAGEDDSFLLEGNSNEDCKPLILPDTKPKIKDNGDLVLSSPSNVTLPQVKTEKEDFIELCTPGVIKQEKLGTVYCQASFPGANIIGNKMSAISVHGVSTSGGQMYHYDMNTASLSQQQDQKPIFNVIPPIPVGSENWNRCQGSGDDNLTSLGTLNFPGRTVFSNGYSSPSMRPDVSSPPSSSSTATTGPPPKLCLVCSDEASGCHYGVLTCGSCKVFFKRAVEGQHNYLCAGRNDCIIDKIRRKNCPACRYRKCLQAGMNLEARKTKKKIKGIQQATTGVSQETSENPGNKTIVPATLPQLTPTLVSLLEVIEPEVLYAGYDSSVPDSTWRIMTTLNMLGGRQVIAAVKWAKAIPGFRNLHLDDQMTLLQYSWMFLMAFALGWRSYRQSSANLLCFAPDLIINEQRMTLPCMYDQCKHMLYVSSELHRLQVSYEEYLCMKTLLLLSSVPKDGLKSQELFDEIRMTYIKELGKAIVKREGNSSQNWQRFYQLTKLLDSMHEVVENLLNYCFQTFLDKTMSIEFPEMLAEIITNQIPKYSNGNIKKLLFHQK
# Cytochrome P450 1A2 (Homo sapiens), sequence (P05177 whole entry, looked up): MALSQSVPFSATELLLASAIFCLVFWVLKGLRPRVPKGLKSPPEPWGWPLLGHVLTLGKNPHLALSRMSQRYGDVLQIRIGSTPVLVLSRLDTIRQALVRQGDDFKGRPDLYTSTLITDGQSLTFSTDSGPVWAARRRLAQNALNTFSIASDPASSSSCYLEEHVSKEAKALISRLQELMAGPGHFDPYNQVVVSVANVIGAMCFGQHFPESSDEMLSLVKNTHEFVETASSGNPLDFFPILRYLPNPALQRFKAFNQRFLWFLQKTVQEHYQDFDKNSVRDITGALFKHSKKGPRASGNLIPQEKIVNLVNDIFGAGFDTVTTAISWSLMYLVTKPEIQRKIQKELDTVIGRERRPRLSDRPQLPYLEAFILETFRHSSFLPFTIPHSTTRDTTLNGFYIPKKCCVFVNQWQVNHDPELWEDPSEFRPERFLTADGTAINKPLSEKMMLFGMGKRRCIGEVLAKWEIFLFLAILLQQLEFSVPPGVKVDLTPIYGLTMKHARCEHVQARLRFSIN
# Lysosomal acid glucosylceramidase (Homo sapiens), sequence (P04062 whole entry, looked up): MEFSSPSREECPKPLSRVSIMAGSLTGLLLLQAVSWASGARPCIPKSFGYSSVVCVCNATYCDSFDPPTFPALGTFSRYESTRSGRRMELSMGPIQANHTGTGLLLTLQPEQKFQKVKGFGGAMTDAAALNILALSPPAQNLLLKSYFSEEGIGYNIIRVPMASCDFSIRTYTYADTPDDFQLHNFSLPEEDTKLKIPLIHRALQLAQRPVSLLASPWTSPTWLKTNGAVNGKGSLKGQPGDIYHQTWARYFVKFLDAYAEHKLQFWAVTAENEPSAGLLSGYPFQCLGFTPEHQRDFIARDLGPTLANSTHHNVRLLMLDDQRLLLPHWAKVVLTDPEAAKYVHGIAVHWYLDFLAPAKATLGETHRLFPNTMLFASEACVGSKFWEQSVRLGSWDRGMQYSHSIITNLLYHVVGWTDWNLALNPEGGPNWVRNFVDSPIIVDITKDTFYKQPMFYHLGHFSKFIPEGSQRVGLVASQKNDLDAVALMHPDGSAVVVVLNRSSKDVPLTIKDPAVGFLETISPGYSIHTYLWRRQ
# 3',5'-cyclic-AMP phosphodiesterase 4B (Homo sapiens), sequence (Q07343 whole entry, looked up): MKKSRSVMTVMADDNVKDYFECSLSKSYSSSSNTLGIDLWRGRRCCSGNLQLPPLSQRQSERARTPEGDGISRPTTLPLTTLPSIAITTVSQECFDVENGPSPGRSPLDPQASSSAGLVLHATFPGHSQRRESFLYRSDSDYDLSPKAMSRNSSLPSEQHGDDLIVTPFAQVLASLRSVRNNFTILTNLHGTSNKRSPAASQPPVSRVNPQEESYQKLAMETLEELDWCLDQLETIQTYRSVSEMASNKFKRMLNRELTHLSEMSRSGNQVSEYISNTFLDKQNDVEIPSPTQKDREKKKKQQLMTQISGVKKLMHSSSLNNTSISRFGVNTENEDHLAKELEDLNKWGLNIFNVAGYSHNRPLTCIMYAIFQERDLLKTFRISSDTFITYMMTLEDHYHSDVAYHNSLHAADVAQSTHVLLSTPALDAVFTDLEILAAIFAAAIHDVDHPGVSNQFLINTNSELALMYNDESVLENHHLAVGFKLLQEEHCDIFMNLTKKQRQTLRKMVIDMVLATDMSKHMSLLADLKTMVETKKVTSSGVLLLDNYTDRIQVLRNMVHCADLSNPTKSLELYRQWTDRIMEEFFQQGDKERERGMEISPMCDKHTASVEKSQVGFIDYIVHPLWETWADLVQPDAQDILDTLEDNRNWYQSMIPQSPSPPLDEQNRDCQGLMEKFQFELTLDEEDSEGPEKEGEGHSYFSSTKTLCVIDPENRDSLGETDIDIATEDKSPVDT
# Cytochrome P450 3A4 (Homo sapiens), sequence (P08684 whole entry, looked up): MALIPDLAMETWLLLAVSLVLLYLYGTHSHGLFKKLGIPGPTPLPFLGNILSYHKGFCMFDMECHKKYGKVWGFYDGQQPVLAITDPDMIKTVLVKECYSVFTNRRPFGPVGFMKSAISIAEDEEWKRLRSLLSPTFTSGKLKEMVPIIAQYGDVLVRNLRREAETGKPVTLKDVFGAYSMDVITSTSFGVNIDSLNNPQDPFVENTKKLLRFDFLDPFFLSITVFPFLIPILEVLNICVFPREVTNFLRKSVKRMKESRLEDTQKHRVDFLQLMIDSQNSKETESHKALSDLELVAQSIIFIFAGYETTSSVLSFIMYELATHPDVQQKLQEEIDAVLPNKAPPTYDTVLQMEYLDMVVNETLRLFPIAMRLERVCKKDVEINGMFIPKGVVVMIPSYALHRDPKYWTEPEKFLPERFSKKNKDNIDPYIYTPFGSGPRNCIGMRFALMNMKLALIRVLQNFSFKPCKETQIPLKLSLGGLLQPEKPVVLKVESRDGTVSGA
# Cytochrome P450 2C9 (Homo sapiens), sequence (P11712 whole entry, looked up): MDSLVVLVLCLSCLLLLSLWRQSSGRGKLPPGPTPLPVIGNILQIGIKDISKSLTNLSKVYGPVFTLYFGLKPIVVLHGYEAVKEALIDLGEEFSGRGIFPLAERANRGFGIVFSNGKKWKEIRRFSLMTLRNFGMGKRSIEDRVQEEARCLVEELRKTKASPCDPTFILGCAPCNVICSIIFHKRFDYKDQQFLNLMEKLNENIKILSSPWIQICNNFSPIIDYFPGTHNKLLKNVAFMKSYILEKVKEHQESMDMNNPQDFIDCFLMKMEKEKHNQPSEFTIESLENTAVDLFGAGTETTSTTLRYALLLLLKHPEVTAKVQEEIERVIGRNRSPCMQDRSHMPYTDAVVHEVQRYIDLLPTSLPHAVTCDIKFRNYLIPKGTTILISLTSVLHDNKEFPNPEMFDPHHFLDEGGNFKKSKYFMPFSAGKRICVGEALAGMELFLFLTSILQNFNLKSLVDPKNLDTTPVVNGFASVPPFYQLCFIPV
# Cytochrome P450 2C19 (Homo sapiens), sequence (P33261 whole entry, looked up): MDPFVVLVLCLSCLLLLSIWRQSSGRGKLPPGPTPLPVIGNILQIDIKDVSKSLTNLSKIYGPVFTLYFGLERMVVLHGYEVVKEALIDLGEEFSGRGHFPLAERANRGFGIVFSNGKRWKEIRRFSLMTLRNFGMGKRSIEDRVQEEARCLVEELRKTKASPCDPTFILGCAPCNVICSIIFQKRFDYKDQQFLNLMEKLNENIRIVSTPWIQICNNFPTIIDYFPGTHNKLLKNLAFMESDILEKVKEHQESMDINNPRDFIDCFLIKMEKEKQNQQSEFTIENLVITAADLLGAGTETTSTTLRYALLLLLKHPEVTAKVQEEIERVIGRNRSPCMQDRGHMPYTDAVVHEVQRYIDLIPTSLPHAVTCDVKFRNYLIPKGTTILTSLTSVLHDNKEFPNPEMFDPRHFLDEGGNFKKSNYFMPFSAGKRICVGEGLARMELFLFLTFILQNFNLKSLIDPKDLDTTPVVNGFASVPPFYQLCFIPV
Structure (SMILES),Potency [1],"activity change, negative = inhibition [2]",Potency [3],"activity change, negative = inhibition [4]","activity, negative = inhibition [5]",Potency [6],Potency [7],"activity change, negative = inhibition [8]",outcome [9],"activity change, negative = inhibition [3]","activity change, negative = inhibition [10]",Potency [11],"activity change, positive = activation [12]",Potency [13]
CN(C)CCCc1c[nH]c2ccccc12,> 11.4 µM,-7.94%,inactive,-13%,1.91%,> 46 µM,> 9.22 µM,3.98% [at 11.4 µM],inactive,–,–,–,–,–
CC(C)CC(=O)C[C@H](O)C(Cl)(Cl)Cl,> 11.4 µM,3.65%,inactive,-9%,-1.91%,> 46 µM,> 9.22 µM,5.57% [at 11.4 µM],inactive,–,–,–,–,–
CO[C@H]1[C@H](O)[C@H](O[C@@H]2[C@H](Oc3cccc4c(O)c5c(=O)oc6ccc(C)c7c(=O)oc(c34)c5c67)O[C@@H](C)[C@H](O)[C@H]2O)O[C@@H](C)[C@@H]1O,> 11.4 µM,1.4%,inactive,10.4%,7.37%,> 46 µM,> 9.22 µM,1.22% [at 11.4 µM],inactive,–,–,–,–,–
N[C@@H](Cc1ccccc1)P(=O)(O)O,> 11.4 µM,-2.48%,inactive,12.4%,-2.79%,> 46 µM,> 9.22 µM,3.3% [at 11.4 µM],inactive,–,–,–,–,–
CC(C)(C)C(=O)CP(=O)(O)O,> 11.4 µM,11.4%,inactive,-0.88%,-5.75%,> 46 µM,> 9.22 µM,5.32% [at 11.4 µM],inactive,–,–,–,–,–
Cc1ncc([N+](=O)[O-])n1CCN=[N+]=[N-],> 11.4 µM,3.02%,inactive,5.75%,-11.7%,> 46 µM,> 9.22 µM,2.72% [at 11.4 µM],inactive,–,–,–,–,–
Nc1nc(N)c(N=Nc2ccc([As](=O)(O)O)cc2)c(=O)[nH]1,> 11.4 µM,6.48%,–,5.43%,0.893%,> 46 µM,> 9.22 µM,5.04% [at 11.4 µM],inactive,-14.9% [at 2.29 µM],–,–,–,–
CC[C@@]1(O)C(=O)OCc2c1cc1n(c2=O)Cc2cc3c(NC(=O)CN)cccc3nc2-1,> 11.4 µM,-9.07%,–,-29.2%,-20.5%,> 46 µM,> 9.22 µM,-2.05% [at 11.4 µM],inactive,-12.3% [at 2.29 µM],–,–,–,–
CSCC[C@@H](N)P(C)(=O)O,> 11.4 µM,10.2%,inactive,2.01%,13.5%,> 46 µM,> 9.22 µM,0.585% [at 11.4 µM],inactive,–,–,–,–,–
CN(CCC(=O)O)C1=Nc2ccc(Cl)cc2C(c2ccccc2)=[N+]([O-])C1,> 11.4 µM,-5.9%,0.0631 µM (active),13.9%,1.77%,> 46 µM,> 9.22 µM,1.43% [at 11.4 µM],inactive,–,–,–,–,–
N[C@H](Cc1c[nH]c2ccccc12)P(=O)(O)O,> 11.4 µM,-3.26%,inactive,-3.98%,-3.09%,> 46 µM,> 9.22 µM,4.66% [at 11.4 µM],inactive,–,–,–,–,–
C1C[C@@H]2CN(CCCN3CCOCC3)[C@@H](C1)O2,> 11.4 µM,-6.14%,inactive,9.72%,11.7%,> 46 µM,> 9.22 µM,4.78% [at 11.4 µM],inactive,–,–,–,–,–
CS(=N)(=O)CC[C@H](N)P(=O)(O)O (some centres not stated),> 11.4 µM,-0.909%,inactive,-0.082%,2.22%,> 46 µM,> 9.22 µM,-2.65% [at 11.4 µM],inactive,–,–,–,–,–
CC(C)C(=O)CP(=O)(O)O,> 11.4 µM,10.1%,inactive,7.02%,5.14%,> 46 µM,> 9.22 µM,3.33% [at 11.4 µM],inactive,–,–,–,–,–
Oc1ccc([C@H](O)[C@@H]2CCCCN2)cc1O,> 11.4 µM,-22.3%,inactive,5.42%,8.8%,> 46 µM,> 9.22 µM,1.46% [at 11.4 µM],inactive,–,–,–,–,–
CC1=C2C(=O)[C@@H]3[C@@H](CC=C4C[C@@H](O)CC[C@@]43C)[C@H]2CC[C@@]12O[C@H]1C[C@H](C)CN[C@H]1[C@@H]2C,> 11.4 µM,1.78%,inactive,3.5%,0.17%,> 46 µM,> 9.22 µM,0.541% [at 11.4 µM],inactive,–,–,–,–,–
[N-]=[N+]=NCC(=O)c1c[nH]c(=O)[nH]c1=O,> 11.4 µM,12.2%,–,5.05%,1.86%,> 46 µM,> 9.22 µM,0.476% [at 11.4 µM],inactive,0.1% [at 2.29 µM],–,–,–,–
COc1cc(CCN)c(OC)c(OC)c1,> 11.4 µM,7.8%,3.16 µM (active),-9.45%,-3.83%,> 46 µM,> 9.22 µM,4.46% [at 11.4 µM],inactive,–,–,–,–,–
c1ccc(C[N+]23CN4CN(CN(C4)C2)C3)cc1,> 11.4 µM,0.854%,–,6.01%,6.74%,> 46 µM,> 9.22 µM,-2.9% [at 11.4 µM],inactive,-10.1% [at 2.29 µM],–,–,–,–
O=C(O)CSCC(=O)O,> 11.4 µM,-1.42%,inactive,2.38%,7.17%,> 46 µM,> 9.22 µM,8.86% [at 11.4 µM],inactive,–,–,–,–,–
O=C(NCP(=O)(O)O)c1cccnc1,> 11.4 µM,23.1%,inactive,5.87%,4.58%,> 46 µM,> 9.22 µM,0.703% [at 11.4 µM],inactive,–,–,–,–,–
Cc1ccc(OP(=O)(Oc2ccc(C)cc2)N2C=Cc3ccccc3[C@H]2C#N)cc1,> 11.4 µM,0.753%,3.98 µM (active),-17.9%,-13.5%,> 46 µM,> 9.22 µM,7.39% [at 11.4 µM],inactive,–,45.9% [at 11.4 µM],2.51 µM (active),-91.2% [at 11.4 µM],2.51 µM (active)
Nc1nc(N)c(Cn2ccnc2)c(=O)[nH]1,> 11.4 µM,-1.23%,inactive,17.6%,7.55%,> 46 µM,> 9.22 µM,2.41% [at 11.4 µM],inactive,–,–,–,–,–
O=C1N[C@@]2(CN3CCC2CC3)C(=O)N1CN(Cc1ccccc1)c1ccccc1,> 11.4 µM,-6.81%,0.398 µM (active),6.45%,-6.68%,> 46 µM,> 9.22 µM,4.81% [at 11.4 µM],inactive,–,–,–,–,–
O=C(O)CN1C(=O)CN=C(c2ccccn2)c2cc(Cl)ccc21,> 11.4 µM,0.0967%,1.26 µM (active),-1.6%,6.14%,> 46 µM,> 9.22 µM,3.65% [at 11.4 µM],inactive,–,–,–,–,–
C[C@@H]1[C@@H](C)N1C[C@H](O)Cn1ccnc1[N+](=O)[O-] (some centres not stated),> 11.4 µM,1.57%,inactive,5.22%,-1.27%,> 46 µM,> 9.22 µM,-1.55% [at 11.4 µM],inactive,–,–,–,–,–
N[C@@H](CP(=O)(O)O)C(=O)O,> 11.4 µM,0.329%,inactive,2.91%,2.68%,> 46 µM,> 9.22 µM,5.7% [at 11.4 µM],inactive,–,–,–,–,–
